Sampled rows, rich in hits. Any-hit rate of the full collection: about 2.3%.
PP5 primary: inhibitors of human protein phosphatase 5 (PP5); purified PP5c, OMFP substrate fluorescence; inhibition, % at 6.7 µM; hit rate 0.18% among 320,000;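 active means inhibition above the campaign's mean inhibition across all tested compounds plus 3 SD, cut at about 9.5% in these data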;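 further: 0% = DMSO only and 100% = 100 µM cantharidin control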
PP1 inh: counter-screen for PP5 inhibitors: inhibitors of human PP1-alpha | hit rate 0.9% among 320,000 | purified PP1alpha, OMFP fluorescence | inhibition, % at 6.7 µM;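 active means inhibition above the mean inhibition of all tested compounds plus 3 SD, computed separately for each screening campaign, cut at about 15% in these data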
Target sequence (P62136 whole entry, looked up): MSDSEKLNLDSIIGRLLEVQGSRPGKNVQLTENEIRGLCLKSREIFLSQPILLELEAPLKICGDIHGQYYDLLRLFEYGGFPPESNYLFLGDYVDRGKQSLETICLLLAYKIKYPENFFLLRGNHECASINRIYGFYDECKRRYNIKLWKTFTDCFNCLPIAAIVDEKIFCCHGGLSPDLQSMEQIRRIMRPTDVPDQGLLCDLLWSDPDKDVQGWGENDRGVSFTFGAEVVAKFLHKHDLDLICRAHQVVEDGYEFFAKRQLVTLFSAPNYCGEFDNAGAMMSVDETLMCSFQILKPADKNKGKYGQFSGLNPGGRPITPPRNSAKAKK
MsrA inh: bovine MsrA inhibition | purified bovine MsrA, absorbance read-out | inhibition, % at 15.5 µM | hit rate 0.75% among 360,000 | AID 651718; in the data active means inhibition above about 4.5%;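 further: 0% = vehicle wells with enzyme and 100% = reference inhibitor wells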
ZTA counter: ZTA (EBV) inhibition in EBNA-1 counter-screen; inhibition, % at 11 µM; P03206; ZTA-DNA binding, fluorescence polarization; hit rate 0.15% among 320,000; in the data active means inhibition above about 33%
Target sequence (P03206 whole entry, looked up): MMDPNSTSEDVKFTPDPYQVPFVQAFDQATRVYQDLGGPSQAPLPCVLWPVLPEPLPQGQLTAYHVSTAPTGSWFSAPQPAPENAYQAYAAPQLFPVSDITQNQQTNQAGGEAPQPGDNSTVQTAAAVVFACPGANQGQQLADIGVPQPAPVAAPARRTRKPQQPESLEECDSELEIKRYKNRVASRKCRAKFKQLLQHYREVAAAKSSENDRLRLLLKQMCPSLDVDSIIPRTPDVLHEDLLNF
EBNA-1 inhibitor: blocks EBNA-1 binding to DNA; inhibition, % at 14.8 µM; EBNA-1 DNA binding, fluorescence polarization; hit rate 0.34% among 300,000; AID 1950; in the data active means inhibition above about 28%
bovine MsrA act: activators of bovine methionine sulfoxide reductase A; activation, % at 10.6 µM; purified bovine MsrA, absorbance read-out; hit rate 0.3% among 360,000; in the data active means activation above about 7.5%;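 further: 0% = vehicle and 100% = reference activator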
PP5 conf: PP5 (human) inhibition, confirmation | shares compounds with PP5 primary | Purified PP5, fluorogenic phosphatase substrate, fluorescence | inhibition, % at 6.7 µM | hit rate 22% among 460; in the data active means inhibition above about 9.5%
PP1 counter 3x: inhibits human PP1 phosphatase in PP5 counter-screen; AID 2355; PP1 enzyme, fluorescent phosphatase substrate; inhibition, % at 6.7 µM; hit rate 4% among 460; shares compounds with PP5 primary; in the data active means inhibition above about 16%
An asterisk follows results filed as active; . = no result given.

SMILES	PP5 primary	PP1 inh	MsrA inh	ZTA counter	EBNA-1 inhibitor	bovine MsrA act	PP5 conf	PP1 counter 3x
Cc1cccn2c(=O)c3cc(C(=O)NCc4ccccc4)c(=N)n(CCCN4CCOCC4)c3nc12	.	.	-0.1	.	.	-1.9	.	.
O=C(NCCc1csc(-c2ccccc2)n1)c1c(F)cccc1F	1.2	3.9	0.8	-8.8	-4.2	-1.2	.	.
O=C(c1ccc(C(F)(F)F)cc1)c1c[nH]c(C(=O)NCCCn2ccnc2)c1	11.9*	-2.5	-0.4	-14.6	-2.2	-1.7	-2.1	-3.2
CCSc1nc2ccccc2c(=O)n1CCc1ccc(OC)c(OC)c1	10.1*	-2.7	-0.1	3.6	-10.1	-4.3	-0.9	0.1
O=C(NNc1cc(N2CCCC2)nc(N2CCCC2)n1)c1ccc([N+](=O)[O-])cc1	11.0*	4.3	-0.1	-4.3	-13.4	-3.5	34.0*	4.0
C[C@H](O)[C@@H]1C(=O)N2CCc3c([nH]c4ccccc34)[C@@H]2C[C@@H]1N(C)S(=O)(=O)c1ccccc1	.	.	0.1	.	.	0.6	.	.
CCN(CC)CCN(Cc1cc2cc3c(cc2[nH]c1=O)OCO3)C(=S)NCCCOC	11.8*	0.6	2.1	-12.2	-1.9	-4.7	-4.9	-4.2
CC(=O)NCCc1ccc(S(=O)(=O)NCc2ccc3c(c2)OCO3)cc1	0.8	-4.3	1.5	-8.1	-5.5	-1.2	.	.
COc1cccc(/C=C2\SC(=O)N(CCC(=O)NC3CCS(=O)(=O)C3)C2=O)c1 (stereo unspecified)	1.9	2.2	3.5	-7.4	6.6	-4.7	.	.
CC(=O)N1c2ccccc2NC2=C(C(=O)CCC2)C1c1ccc(F)cc1 (stereo unspecified)	4.2	-6.5	3.3	-0.8	5.9	-1.8	.	.
CCN(CC)C(=O)C1=C(C)N(Cc2ccccc2)C(=O)C(CC(=O)NCc2ccco2)C1 (stereo unspecified)	.	.	-0.1	.	.	-1.4	.	.
CN(C)c1nc(SCCOC(=O)COc2ccc(Cl)cc2Cl)nc(N(C)C)n1	11.2*	-2.2	0.6	-6.4	-7.3	1.5	-2.7	-2.2
COC(=O)N1C[C@H](OCc2ccccc2)[C@H]2C[C@@H]1c1ccccc1O2	.	.	0.7	.	.	.	.	.
CCCc1ccc(Oc2cn[nH]c2-c2ccc(O)cc2O)cc1	10.0*	5.9	-1.0	-2.1	-10.9	-11.7	4.2	6.6
CC(C)(O)C#Cc1ccc(C(=O)NCCC(=O)O)s1	-1.0	-2.5	-0.5	10.0	1.9	-2.8	.	.
Cc1ccc(S(=O)(=O)N(CC(=O)N2CCN(c3ccc(F)cc3)CC2)C2CCCCC2)cc1	10.5*	0.2	0.8	-10.0	-0.3	-6.4	-3.6	-3.4
COc1ccc(C2C3=C(CC(C)(C)CC3=O)Oc3ncn(Cc4ccccc4)c(=N)c32)cc1 (stereo unspecified)	10.9*	4.4	0.5	8.8	3.4	1.0	-2.6	-3.2
CC(=Cc1ccccc1)C=C1SC(=S)N(CCCC(=O)Nc2ccc(C(=O)O)c(O)c2)C1=O	.	.	-0.2	.	.	-5.5	.	.
CCOc1ccccc1-n1nnnc1SCC(=O)N(C)C1CCS(=O)(=O)C1 (stereo unspecified)	.	.	-1.7	.	.	0.5	.	.
CCC(=O)Nc1cccc(NC(=O)CSc2nnc(-c3ccc(NS(C)(=O)=O)cc3)n2CC)c1	9.7*	2.4	0.5	-8.7	-3.3	-9.5	-4.2	-5.0
CCN(CC)CCN(C(=O)CCS(=O)(=O)c1ccccc1)c1nc2c(C)cc(C)cc2s1	1.6	-0.2	2.3	11.6	3.5	-2.2	.	.
NNC(=O)c1cc(-c2cccs2)nc2ccccc12	14.9*	1.7	2.9	-17.8	-8.7	-2.9	-2.8	-1.9
C#CCOCCOCCOCCNc1nc(N2CCOCC2)nc(N2CCN(C(=O)CCCCCCCCCCNC(=O)[C@H](CO)n3cc(CCCCCN)nn3)CC2)n1	0.2	4.2	-2.5	23.8	16.1	0.4	.	.
O=C(CSc1nnc(NC(=O)c2ccco2)s1)Nc1ccccc1Br	0.8	-1.2	-0.2	3.8	4.8	1.8	.	.
O=C(CS(=O)(=O)c1ccc(Cl)c(Cl)c1)Nc1ccccc1Cl	11.0*	1.4	1.8	1.4	10.5	-0.1	-4.3	-2.8
SMILES	PP5 primary	PP1 inh	MsrA inh	ZTA counter	EBNA-1 inhibitor	bovine MsrA act	PP5 conf	PP1 counter 3x
O=C(c1cccc(C(F)(F)F)c1)N1CCC(O)(CS(=O)(=O)Cc2ccccc2Cl)CC1	11.1*	-1.1	0.0	9.4	2.9	-1.0	-3.4	-3.8
Nc1c(C(O)(C(F)(F)F)C(F)(F)F)cc(C(O)(C(F)(F)F)C(F)(F)F)c2ccccc12	12.6*	8.8	.	15.2	7.7	-2.7	14.6*	13.7
C=CCc1c(C)nc(C)nc1N/N=C/c1ccc(F)cc1	2.6	1.7	3.4	-1.3	-1.8	-5.4	.	.
CCOC(=O)c1c(C)[nH]c(C)c1C(=O)COC(=O)/C=C/c1cccc(C(F)(F)F)c1	11.5*	1.6	-0.6	9.2	-5.6	-2.2	8.0	9.1
Cn1c(CC(=O)Nc2ccccc2C(F)(F)F)c(Sc2ccccc2)c2ccccc21	-0.9	5.2	-0.2	-2.2	11.4	-4.2	.	.
CN(C)CCNc1ncnc2c1ncn2[C@H]1CN(Cc2ccc3c(c2)OCO3)C[C@@H](CO)O1	.	.	-0.8	.	.	-8.1	.	.
O=C(O)[C@@H](O)[C@H](O)C(=O)O	10.6*	2.0	2.0	-9.2	-2.5	-2.2	7.0	0.3
O=C(O)CCCC(=O)N1N=C(c2ccccc2)CC1c1cccs1 (stereo unspecified)	-3.1	-8.3	-0.5	-6.7	-3.6	-1.5	.	.
Cc1cc(CN2CCCCC2C(=O)Nc2ccc(Oc3cccnc3)cc2)oc1C (stereo unspecified)	3.4	1.0	-0.2	-7.1	1.6	0.2	.	.
CCOc1ccc(-c2n[nH]c(C)c2Oc2ccccc2OC)c(O)c1	10.7*	4.2	0.9	0.4	-15.9	-6.3	6.0	4.3
CC1(NC(=O)CCc2nc3sc4c(c3c(=O)[nH]2)CCCC4)CCS(=O)(=O)C1 (stereo unspecified)	10.3*	-22.1	-0.5	14.3	-4.6	-1.5	-4.0	-2.1
FC(F)C(F)(F)C(F)(F)C(F)(F)c1cc(-c2ccccc2)n[nH]1	10.8*	-4.2	-0.2	-4.8	-2.5	-0.2	9.7*	9.6
CC(=O)Nc1nc(-c2cc([N+](=O)[O-])cs2)cs1	-3.9	0.5	0.2	3.7	-13.0	-14.5	.	.
Cc1nc2sc3c(c2c(=O)n1N)CCC3	0.8	0.6	-0.9	7.6	-3.1	-1.9	.	.
COCCN1C=C2C(=O)C(C)(OC(=O)CCC(=O)OC)C(=O)C=C2C=C1C1CC1 (stereo unspecified)	17.3*	6.5	.	11.9	2.3	-2.3	42.8*	16.8*
CCC(=O)OCCNc1cc(Sc2nc3ccccc3s2)c2nonc2c1[N+](=O)[O-]	2.3	2.0	0.9	-1.9	-2.5	-20.4	.	.
NS(=O)(=O)c1ccc(CCNC(=O)COC(=O)C2COc3ccccc3O2)cc1 (stereo unspecified)	.	.	2.4	.	.	-4.0	.	.
C=C1CCC[C@]2(C)C[C@H]3OC(=O)C(CNCCN(C)C)[C@H]3CC12 (stereo partly specified)	3.1	-0.3	-0.9	-8.0	-3.2	-3.4	.	.
CC1CC(C)CN(C(=O)c2ccc3c(=O)n(Cc4ccc5c(c4)OCO5)c(=S)[nH]c3c2)C1 (stereo unspecified)	11.1*	13.7	1.1	-8.7	-3.9	-2.8	1.5	3.7
